Her2 expr inh – inhibitors of Her2 protein expression, primary screen, SKBR-3 cells, AlphaScreen, 66K library. Receptor tyrosine-protein kinase erbB-2 (Homo sapiens), P04626. SKBR-3 HER2 protein level, 18-24 h; active compounds read low. HER2 level % of control, % at 10 µM. hit rate 0.69% among 65,000;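 active means HER2 level under 5% of the carrier-only control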;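 further: lower value means stronger loss of Her2 protein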
FXIa mix inh – FXIa protease inhibitors in compound pools, primary screen, biochemical, 10-compound mixtures; Coagulation factor XI (Homo sapiens), P03951; purified FXIa, fluorogenic substrate, pooled mixtures; inhibition, % at 5 µM; hit rate 0.19% among 62,000; AID 680, 2007;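 further: each value is inhibition by a whole ten-compound pool holding the compound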
SK-BR-3 tox 24h – SK-BR-3 proliferation inhibitors, primary screen, cell-based, human, 24 h. SK-BR-3 viability, CellTiter-Glo ATP luminescence; active compounds read low. viability, % at 10 µM. hit rate 0.47% among 41,000;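 active means viability at or below the median of all test compounds minus 3 SD, in both replicates if run twice, cut at about 45% in these data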
C1s block – complement C1s protease inhibitors, primary screen, biochemical, 10-compound mixtures; Complement C1s subcomponent (Homo sapiens), P09871; purified C1s, fluorogenic AMC substrate, pooled mixtures; mean inhibition % of two 10-compound mixtures (active compounds read high), % at 5 µM (by protocol); hit rate 0.16% among 62,000; AID 538, 2006;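 active means inhibition above 20% in each of the two 10-compound mixture wells holding the compound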
Cathepsin G inh – human cathepsin G inhibitors, primary screen, biochemical, pooled compound mixtures, AMC fluorescence. purified enzyme, AMC-tetrapeptide fluorescence. inhibition, % at 5 µM (by protocol). hit rate 0.2% among 62,000. AID 581, 2007;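 active means inhibition above 20% in each of the two mixture wells holding the compound; inactive means inhibition of 20% or less in either well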
Target sequence (P08311 21-244 limits assumed): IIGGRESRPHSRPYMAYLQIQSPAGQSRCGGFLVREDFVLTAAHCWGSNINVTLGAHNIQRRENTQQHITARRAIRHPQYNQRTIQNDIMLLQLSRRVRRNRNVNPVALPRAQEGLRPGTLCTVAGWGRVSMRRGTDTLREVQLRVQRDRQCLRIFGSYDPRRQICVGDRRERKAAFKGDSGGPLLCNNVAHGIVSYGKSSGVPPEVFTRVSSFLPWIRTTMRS
FXIIa mix inh – human factor XIIa inhibitors, primary screen, biochemical, pooled compound mixtures, fluorogenic substrate | purified FXIIa | inhibition, % at 5 µM | hit rate 0.2% among 62,000 | AID 684, 2007
A number is an active result; i = inactive; nt = no result shown. Sampled rows, rich in hits. Any-hit rate of the full collection: about 1.5%. Unless noted, no stated cut-off is given here; in the data, active means inhibition above about 20% (passing the limit was not always enough); inactive means the rest.

SMILES	Her2 expr inh	FXIa mix inh	SK-BR-3 tox 24h	C1s block	Cathepsin G inh	FXIIa mix inh
O=C(Cn1nc(Cl)nc1Cl)c1cc2ccccc2oc1=O	i	i	i	i	i	i
CC(C)(C)NC(=O)CSc1nc(O)cc(=O)n1-c1ccccc1F	i	i	i	i	i	i
CC(C)(C)C1=Nn2c(nnc2C2CCCCC2)SC1	i	nt	i	nt	nt	nt
Nc1nc2n(n1)C(c1cccs1)CC(c1ccc(Br)cc1)N2 (centres undefined)	-20.1	nt	i	nt	nt	nt
CCc1nc(SCC(=O)N2CCC(C)CC2)c2c(=O)n(C)c(=O)n(C)c2n1	i	i	nt	i	i	i
COc1ccc2c(c1)CCc1c(C(=O)Nc3ccn(Cc4ccc(C)cc4)n3)noc1-2	i	i	i	i	94	i
Cc1oc(-c2cccc(Cl)c2)nc1CN1CCC(C(=O)NCc2cccnc2)CC1	i	i	nt	i	i	i
Cc1sc2ncnc(SCc3ccco3)c2c1C	i	i	nt	i	i	i
COc1nc2c(s1)C(=O)NCCC2	i	i	i	i	i	20.5
O=C(NCCN1CCN(C(=O)c2cccs2)CC1)c1cccs1	i	i	i	i	i	i
O=C(NCCCn1ccnc1)c1cc2c(s1)CCCCC2	i	i	i	i	i	i
CCc1nc2ccccc2n(CC)c1=O	i	i	i	i	i	i
O=C(c1ccco1)n1nc(-c2ccc(Cl)cc2)nc1NCc1ccco1	i	i	i	i	i	i
O=C(O)CSC12CC3CC(C1)CC(C(=O)O)(C3)C2	i	23.6	i	i	i	i
Cc1sc2ncnc(Sc3nnnn3-c3ccc(Cl)cc3)c2c1C	-13.3	i	nt	i	i	i
CCOc1ccc(-c2nnn(CC(=O)c3cc(OC)ccc3OC)n2)cc1	-14.2	i	i	i	i	i
Cc1ccc2nsnc2c1S(=O)(=O)N1CCN(C(=O)C2CCCO2)CC1 (centres undefined)	i	i	37	i	i	i
COc1ccccc1-c1nc(-c2ccc(Br)cc2)no1	i	i	i	i	i	28.6
O=C(OCC(=O)N1CCc2ccccc21)c1cccnc1	i	i	40.8	i	i	i
CCc1ccc(-c2nc(CN3CCC(C(=O)N4CCN(c5ccccn5)CC4)CC3)c(C)o2)cc1	i	i	nt	i	i	i
Cc1cccc(C)c1NC(=O)CSc1nnc(Cn2nnc(-c3ccccc3)n2)n1-c1ccccc1	i	i	i	i	i	i
COc1ccc(NC(=O)CN2C(=O)CC(C)(C)S(=O)(=O)c3ccccc32)cc1	i	i	nt	i	i	i
COc1ccccc1-n1c(SCC(=O)NC(C)(C)C)nc(O)cc1=O	-39	i	i	i	i	i
Cc1nc(CNS(=O)(=O)c2cc(C)c(C)cc2C)cs1	i	i	nt	56.9	i	i
CC(C)CCn1c(Br)nc2c1c(=O)n(CC(N)=O)c(=O)n2C	i	i	i	i	i	i
SMILES	Her2 expr inh	FXIa mix inh	SK-BR-3 tox 24h	C1s block	Cathepsin G inh	FXIIa mix inh
S=c1nc(C2CCCCC2)[nH][nH]1	i	i	i	i	i	i
CCc1cc(C(=O)OC)c(NC(=O)CC2NCCNC2=O)s1 (centres undefined)	i	i	i	i	i	i
CN1CCN(c2ccc(Cl)cc2NC(=O)c2ccc(S(=O)(=O)N3CCCCCC3)cc2)CC1	-6.0	i	nt	i	i	i
CCN(CCNC(=O)C1CCCN(Cc2nc(-c3ccc(OC)cc3)oc2C)C1)c1ccccc1 (centres undefined)	i	i	nt	i	i	i
Cn1c(NCC(O)c2ccccc2)nc2c1c(=O)n(Cc1ccc(Cl)c(Cl)c1)c(=O)n2C (centres undefined)	i	nt	i	nt	nt	nt
CCc1c(C(C)O)oc2ccc3c(C)cc(=O)oc3c12 (centres undefined)	i	i	i	i	i	i
CCOc1ccccc1NC(=O)Cn1nnc(-c2ccc(OCC)c(OCC)c2)n1	-20.5	i	i	i	i	i
Cn1c(NCC(O)c2ccccc2)nc2c1c(=O)n(Cc1ccc(Cl)cc1)c(=O)n2C (centres undefined)	-28	i	i	i	i	i
COCCCN1C(=O)C(=O)/C(=C(/O)c2ccc(OCC(C)C)cc2)C1c1cccnc1 (centres undefined)	-20.8	i	i	i	i	i
N/C(CCN1CCCCC1)=N/O	i	nt	i	nt	nt	nt
O=C(CSc1c2c(nc3ccc(Cl)cc13)CCCC2)N1CCN(C(=O)c2ccco2)CC1	-5.2	i	i	i	i	i
CCc1cc(C(=O)OC)c(N2C(=O)C3C4C=CC(C4)C3C2=O)s1 (centres undefined)	i	i	i	i	i	52
CCC(=O)N1c2ccc(S(=O)(=O)CCC(=O)NC3CCCC3)cc2CC1C (centres undefined)	i	i	nt	i	i	i
COc1ccc2c(c1)CCc1c(C(=O)Nc3cc(C)n(Cc4ccc(Cl)cc4)n3)noc1-2	i	i	i	i	66	i
CCN(CCNC(=O)C1CCN(Cc2nc(-c3ccc(Cl)cc3)oc2C)CC1)c1ccccc1	-17	i	nt	i	i	i
O=C(COc1cc(Cl)c(Cl)cc1Cl)Nn1cnnc1	i	i	i	i	i	i
CCOC(=O)CNC(=O)CSc1ncnc2c1cnn2-c1ccc(Cl)cc1	i	i	i	i	i	i
C=CCN=C(NC#N)SCc1ccccc1Cl	-4.6	i	i	i	i	i
O=C(NCc1ccco1)c1ccc(S(=O)(=O)c2cccc(S(=O)(=O)N3CCOCC3)c2)cc1	i	i	i	i	i	i
CCCCCN=Cc1c(C)[nH]n(-c2nc3ccccc3s2)c1=O	-20	i	nt	i	i	i
COc1ccc(-c2nc(SC)n(C(=O)c3ccco3)n2)cc1	i	24	i	63	20	i
CCc1ccc(-c2cn(-c3nc(C)cc(C)n3)c(=N)o2)cc1	i	i	i	51.9	i	i
CCOc1cccc2cc(-c3nnc(NCc4ccco4)s3)c(=O)oc12	i	i	nt	i	i	i
CCc1ccc(-c2nc(CN3CCC(C(=O)NCCN(CC)c4ccccc4)CC3)c(C)o2)cc1	-13	i	nt	i	i	i
CC(C)N1CCC2(CC1)N=C(c1ccc3c(c1)OCO3)CC(c1cc(Cl)ccc1O)N2 (centres undefined)	-18.3	i	nt	i	i	i
O=c1c2ccccc2c2ccccc2c(=O)n1Cc1ccco1	i	i	i	i	i	i
Cc1ccc(N2C(=O)c3ccc(C(=O)N4CCN(c5ccccc5F)CC4)cc3C2=O)cc1	i	i	nt	i	i	i
COCCSc1ccccc1C(=O)NCc1ccco1	i	i	nt	i	i	i
Cc1cc(NC(=O)CNC(=O)C2CCCCC2)no1	-20	i	nt	i	i	i

Screening data deposited in PubChem BioAssay by several laboratories.
